Compound activity as filed in PubChem BioAssay.
Most compounds without a hit are left out; they make up all but 3.4% or so of the library.
GPR151 activ – activates the human receptor GPR151; Q8TDV0; PathHunter beta-arrestin GPR151 cells, luminescence; activation, % at 11.2 µM; actives 1% (n = 650,000); in the data active = activation above about 4.9%;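 note: 0% = median of compound wells and 100% = cells with positive control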
TEAD-YAP block – TEAD-YAP interaction inhibition | actives 1.4% (n = 640,000) | AID 1259422 | HEK-TIYL cells, TEAD-Gal4/YAP UAS-luciferase luminescence | inhibition, % at 9.12 µM; in the data active = inhibition above about 32%;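 note: 0% = median of test compound wells and 100% = reference inhibitor wells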
MITF inh – blocks human microphthalmia-associated transcription factor | O75030 | AlphaScreen MITF homodimerization, bead proximity signal | inhibition, % at 2.6 µM | actives 0.91% (n = 650,000) | AID 1259374; in the data active = inhibition above about 50%;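 note: 0% = vehicle wells with protein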
Target sequence (O75030 whole entry, looked up): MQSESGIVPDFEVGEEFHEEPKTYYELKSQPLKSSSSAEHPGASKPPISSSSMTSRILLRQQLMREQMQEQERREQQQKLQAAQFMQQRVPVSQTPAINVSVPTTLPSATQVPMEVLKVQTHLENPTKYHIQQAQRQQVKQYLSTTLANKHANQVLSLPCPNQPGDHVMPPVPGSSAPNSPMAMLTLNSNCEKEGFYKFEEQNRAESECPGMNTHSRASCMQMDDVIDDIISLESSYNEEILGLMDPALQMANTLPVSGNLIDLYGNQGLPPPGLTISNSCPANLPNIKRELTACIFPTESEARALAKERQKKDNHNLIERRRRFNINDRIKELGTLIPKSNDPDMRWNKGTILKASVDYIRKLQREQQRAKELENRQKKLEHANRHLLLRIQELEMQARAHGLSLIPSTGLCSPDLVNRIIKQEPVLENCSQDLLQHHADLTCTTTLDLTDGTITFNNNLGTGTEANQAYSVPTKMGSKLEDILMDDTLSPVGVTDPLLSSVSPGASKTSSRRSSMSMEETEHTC
FBW7 act – activators of human E3 ligase FBW7; AlphaScreen FBW7–phospho-cyclin E peptide binding, activator screen; normalized activity (activation), % at 26.1 µM; AID 1259310; actives 0.13% (n = 650,000); in the data active = normalized activity above about 1.9%;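 note: purified mutant Fbw7 with reduced substrate affinity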
* hit, by the source's call.

`Cc1cccc2c(Nc3ccc(S(N)(=O)=O)cc3)c3ccc([N+](=O)[O-])cc3nc12` gave GPR151 activ -1, TEAD-YAP block 3, MITF inh 8 and FBW7 act 0.
For CCC(=O)N(CCCO)Cc1cc2ccc(C)cc2[nH]c1=O the results were GPR151 activ -1, TEAD-YAP block 36*, MITF inh 1 and FBW7 act 1.
`O=C(Nc1cc(Oc2cccc(C(F)(F)F)c2)cc([N+](=O)[O-])c1)c1cn(-c2ccccc2)nc1-c1ccccc1` gave GPR151 activ -1, TEAD-YAP block 8, MITF inh 4 and FBW7 act 1.
`O=C(Nc1ccc(S(=O)(=O)N2CCC(c3nc4ccccc4[nH]3)CC2)cc1)c1ccccc1F` gave GPR151 activ -1, TEAD-YAP block 40*, MITF inh 20 and FBW7 act 0.
For Cc1ccc(NC(=O)N2CCC(C(=O)Nc3cccc(C)c3C)CC2)cc1 the results were GPR151 activ -1, TEAD-YAP block -3, MITF inh 15 and FBW7 act 0.
Screening C=CCOc1ccc(C=C2C(=O)N(C)C(=S)N(C)C2=O)cc1I returned GPR151 activ -1, TEAD-YAP block 15, MITF inh 13 and FBW7 act 0.
Screening O=C(NC(=S)Nc1ccccc1C(=O)O)c1cncc(Br)c1 returned GPR151 activ -1, TEAD-YAP block 6, MITF inh 17 and FBW7 act 0.
`O=C(/C=C\Nc1ccccc1[N+](=O)[O-])c1ccc(F)cc1` gave GPR151 activ -1, TEAD-YAP block 43*, MITF inh 10 and FBW7 act 0.
For CN1CCN(C(CNS(C)(=O)=O)c2ccc(F)cc2)CC1 (centres undefined) the results were GPR151 activ 0, TEAD-YAP block 0, MITF inh 8 and FBW7 act 0.
Screening CSc1nc(N)c2c(n1)NC1=C(C(=O)CC(C)(C)C1)C2c1cccs1 (centres undefined) returned GPR151 activ 0, TEAD-YAP block 49*, MITF inh 9 and FBW7 act 0.
For COCCOC(=O)C1=C(C)NC(C)=C(C(=O)OCCOC)C1c1cn(-c2ccccc2)nc1-c1ccc(Cl)cc1 the results were GPR151 activ 0, TEAD-YAP block 0, MITF inh -7 and FBW7 act 0.
`CC1(C)CC(N2CCCC2)=CC(=[N+]2CCCC2)C1` gave GPR151 activ 1, TEAD-YAP block 52*, MITF inh 0 and FBW7 act 0.
For CCOC(=O)c1c(-c2cnn(C)c2)ccc2cnc(Nc3ccc(-n4cnc(N5CCOCC5)n4)cc3)nc12 the results were GPR151 activ -1, TEAD-YAP block 98*, MITF inh 21 and FBW7 act 0.
`Nc1nc(NCc2cccc(C(F)(F)F)c2)cc(Nc2cnccn2)n1` gave GPR151 activ -1, TEAD-YAP block 56*, MITF inh 4 and FBW7 act 1.
Cc1cccc(N2CCN(C(=O)c3cccc(N4CCCC4=O)c3)C(C)C2)c1 (centres undefined) was read as GPR151 activ -1, TEAD-YAP block 58*, MITF inh 2 and FBW7 act 0.
For O=C(CSc1n[nH]c(-c2ccncc2)n1)c1ccc(O)c(O)c1 the results were GPR151 activ 5, TEAD-YAP block -4, MITF inh 99* and FBW7 act 0.
`OCCNc1nc(Nc2ccc3ncccc3c2)nc2c1ncn2-c1ccsc1` gave GPR151 activ 1, TEAD-YAP block 35*, MITF inh 10 and FBW7 act 0.
For O=C(NCc1ccccc1Cl)c1cc(Sc2ccc(F)cc2)nc2ccccc12 the results were GPR151 activ -2, TEAD-YAP block -1, MITF inh -4 and FBW7 act 0.
CCOC(=O)CC1COCCN1Cc1cn[nH]c1-c1ccc2cc(OC)ccc2c1 (centres undefined) was read as GPR151 activ 0, TEAD-YAP block 46*, MITF inh 13 and FBW7 act 0.
`Cc1nn(-c2cccc(Cl)c2)c(Cl)c1/C=C1\NC(=S)NC1=O` gave GPR151 activ 1, TEAD-YAP block 5, MITF inh 3 and FBW7 act 0.
For COc1cccc(C2C(C#N)=C(N)N(N(C)C)C3=C2C(=O)CC(c2ccccc2)C3)c1OC (centres undefined) the results were GPR151 activ -2, TEAD-YAP block 55*, MITF inh 21 and FBW7 act 0.
`COc1ccc(-c2nc(C(N)=O)c3[nH]c(=O)n(-c4ccc(F)cc4)c3n2)cc1` gave GPR151 activ 0, TEAD-YAP block 36*, MITF inh -4 and FBW7 act 0.
For CNC(=O)c1ccccc1Nc1cc(Nc2ccc(N3CCN(C)CC3)cc2OC)ncc1C(F)(F)F the results were GPR151 activ -1, TEAD-YAP block 85*, MITF inh 0 and FBW7 act 0.
For O=C(NCCc1ccccc1)C1CCN(C(=O)NCc2ccccc2)CC1 the results were GPR151 activ 0, TEAD-YAP block 1, MITF inh 6 and FBW7 act 0.
O=C(CSc1nc2ccccc2c2nc(-c3ccccc3)nn12)c1ccc(O)c(O)c1 was read as GPR151 activ 2, TEAD-YAP block 44*, MITF inh 24 and FBW7 act 0.
`Nc1cc(=O)[nH]c(SCCN2C(=O)c3ccccc3C2=O)n1` gave GPR151 activ 0, TEAD-YAP block 1, MITF inh 0 and FBW7 act 0.
COc1ccccc1N1C(=O)NC(=O)/C(=C\c2ccco2)C1=O was read as GPR151 activ 0, TEAD-YAP block 0, MITF inh 62* and FBW7 act -1.
`CCS(=O)(=O)c1ncc(Cl)c(C(=O)Nc2ccc(C)c(C)c2)n1` gave GPR151 activ -2, TEAD-YAP block 35*, MITF inh -5 and FBW7 act 0.
Screening O=C(NCC(c1ccco1)S(=O)(=O)c1cccs1)c1ccco1 (centres undefined) returned GPR151 activ 0, TEAD-YAP block -1, MITF inh 21 and FBW7 act 1.
For O=C(C1CCC(CNc2c(N3CCCCC3)c(=O)c2=O)CC1)N1CCc2ccccc21 (centres undefined) the results were GPR151 activ 0, TEAD-YAP block -2, MITF inh -2 and FBW7 act 0.
Screening Cc1ccc(C(=O)NC2CCCCCC2)cc1 returned GPR151 activ -4, TEAD-YAP block 49*, MITF inh -7 and FBW7 act 0.
Cc1ccc(NC(=O)N2CCCC2C(=O)Nc2cccc(C)c2)cc1 (centres undefined) was read as GPR151 activ -1, TEAD-YAP block 0, MITF inh -1 and FBW7 act 0.
`COc1ccc(NS(=O)(=O)c2ccc(NC(C)C)c([N+](=O)[O-])c2)cc1` gave GPR151 activ 1, TEAD-YAP block 7, MITF inh 6 and FBW7 act 0.
c1ccc(-c2cc(N3CCN(c4ccccn4)CC3)nc(-c3ccccn3)n2)nc1 was read as GPR151 activ 1, TEAD-YAP block 71*, MITF inh 107* and FBW7 act -1.
`O=C1CC(c2cc([N+](=O)[O-])ccc2Cl)C2=C(CC(c3ccc(F)cc3)CC2=O)N1` (centres undefined) gave GPR151 activ 0, TEAD-YAP block 3, MITF inh 21 and FBW7 act 1.
For O=C(Nc1nc2ccccc2[nH]1)c1cc(F)c(F)cc1Cl the results were GPR151 activ -10, TEAD-YAP block 54*, MITF inh 10 and FBW7 act 0.
